Hits are enriched below; roughly 28% of the tested compounds scored in any of these assays.
Pyk2 oligo antag – antagonists of Pyk2 self-association, primary screen, Q293 cells, FERM NanoBiT luminescence, HTS; z-score (the deposit names both 25 µM and 10 µM); AID 1347419, 2020; Protein-tyrosine kinase 2-beta (Homo sapiens), Q14289; hits give low values; actives 0.83% (n = 99,000);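 active = Z-score of -3 or lower, scaled per plate to the spread of control and sample wells; inactive = z-score above -3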;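 also: negative z-score means lost luminescence so less FERM oligomerization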
Target sequence (Q14289 whole entry, looked up): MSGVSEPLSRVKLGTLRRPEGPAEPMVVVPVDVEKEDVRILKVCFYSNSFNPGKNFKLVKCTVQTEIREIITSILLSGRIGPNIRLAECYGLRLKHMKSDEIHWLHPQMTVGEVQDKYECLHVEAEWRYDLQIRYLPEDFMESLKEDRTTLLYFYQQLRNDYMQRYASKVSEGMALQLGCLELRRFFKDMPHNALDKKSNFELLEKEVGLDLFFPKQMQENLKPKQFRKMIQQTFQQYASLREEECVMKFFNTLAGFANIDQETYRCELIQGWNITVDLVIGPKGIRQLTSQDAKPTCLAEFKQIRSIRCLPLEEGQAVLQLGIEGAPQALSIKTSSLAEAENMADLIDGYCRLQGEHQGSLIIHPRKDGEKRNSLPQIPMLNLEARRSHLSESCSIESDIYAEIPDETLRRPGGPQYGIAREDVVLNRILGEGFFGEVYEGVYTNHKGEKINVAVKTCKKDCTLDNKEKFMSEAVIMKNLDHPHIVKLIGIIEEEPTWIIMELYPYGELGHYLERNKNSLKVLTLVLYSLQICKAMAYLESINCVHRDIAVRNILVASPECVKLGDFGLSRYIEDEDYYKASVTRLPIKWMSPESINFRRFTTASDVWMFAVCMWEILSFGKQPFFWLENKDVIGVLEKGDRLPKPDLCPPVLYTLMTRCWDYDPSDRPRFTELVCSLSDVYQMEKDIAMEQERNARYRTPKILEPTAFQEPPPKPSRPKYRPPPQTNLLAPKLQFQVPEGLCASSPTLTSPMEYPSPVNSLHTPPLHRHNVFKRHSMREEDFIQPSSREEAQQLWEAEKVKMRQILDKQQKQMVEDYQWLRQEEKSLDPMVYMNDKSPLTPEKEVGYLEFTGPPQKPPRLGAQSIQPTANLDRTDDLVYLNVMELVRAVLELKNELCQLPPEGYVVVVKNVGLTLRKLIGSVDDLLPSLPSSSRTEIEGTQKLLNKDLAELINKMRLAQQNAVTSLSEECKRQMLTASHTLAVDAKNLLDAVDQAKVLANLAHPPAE
CYP2C19 inhib – blockers of cytochrome P450 2C19 activity – biochemical, luminescence, ADME assay, primary screen. AID 778, 2007. actives 21% (n = 96,000). inhibition, % at 5 µM. CYP2C19 Supersomes, luciferin-H EGE luminescence, 30 min;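 active = CYP2C19 inhibition above a set limit at 5 µM in the primary screen, cut at about 50% in these data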;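 also: plate controls were negative control wells for no effect and 2.5 mM tranylcypromine positive control for full effect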
CYP2C9 act – human CYP2C9 activators, primary screen, biochemical, luminescence; recombinant CYP2C9, luciferin-H conversion; hits give high values; factor 1 = untreated enzyme, 0 = blocked; activation factor at 5 µM; actives 1.4% (n = 96,000); AID 1024, 2008;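 active = activation factor of 2 or more for CYP2C9 at a 5 µM dose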;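 also: 0 = sulfaphenazole-blocked wells and 1 = vehicle-only wells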
CYP2C9 inh – blockers of cytochrome P450 2C9 activity – biochemical, luminescence, ADME assay, primary screen | P11712 | CYP2C9 Supersomes, luciferin-H conversion | inhibition, % at 5 µM | actives 20% (n = 96,000) | AID 777, 2007;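 active = blocking of liver enzyme CYP2C9 beyond about 50% at 5 µM, limit read from the data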
CYP2C19 act – human CYP2C19 activators, primary screen, biochemical, luminescence. 96,000 tested, under 10 active. Cytochrome P450 2C19 (Homo sapiens), P33261. AID 1025, 2008. recombinant CYP2C19, luciferin-H EGE luminescence; hits give high values; 0 = fully inhibited enzyme, 1 = untreated enzyme. activation factor at 5 µM;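 active = activation factor of at least 2 at 5 µM in the primary screen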;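 also: 0 = wells with 2.5 mM tranylcypromine and 1 = vehicle-only wells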
* marks the source's active call; other numbers are inactive results.

For Cc1ccccc1-c1nnc(SCc2ccccc2)o1 the results were Pyk2 oligo antag -0.71, CYP2C19 inhib 72.7*, CYP2C9 act 0.4, CYP2C9 inh 58.9* and CYP2C19 act 0.3.
Screening CCN1C(=O)CC(N2CCN(CC(=O)NC(C)C)CC2)C1=O (stereo not drawn) returned Pyk2 oligo antag -0.38, CYP2C19 inhib -7.6, CYP2C9 act 0.9, CYP2C9 inh 8.9 and CYP2C19 act 1.1.
For COc1ccccc1N(CC(=O)Nc1ccc2c(c1)OCO2)S(=O)(=O)c1ccccc1 the results were Pyk2 oligo antag -2.23, CYP2C19 inhib 80.2*, CYP2C9 act 0, CYP2C9 inh 100.3* and CYP2C19 act 0.2.
Screening CCOc1ccccc1N(C(=O)c1ccco1)C(C(=O)NC1CCCC1)c1cccnc1 (stereo not drawn) returned Pyk2 oligo antag -0.57, CYP2C19 inhib 56.2*, CYP2C9 act 0.8, CYP2C9 inh 17.3 and CYP2C19 act 0.4.
Nc1nnc(CC(c2ccccc2)c2ccccc2)s1 was read as Pyk2 oligo antag -0.28, CYP2C19 inhib 85.3*, CYP2C9 act 0.8, CYP2C9 inh 20.1 and CYP2C19 act 0.1.
Cc1ccc(-c2cc(C(F)F)nc(NCc3cccnc3)n2)cc1 was read as Pyk2 oligo antag -3.62*.
`COc1ccc(S(=O)(=O)n2oc(=O)cc2-c2ccccc2)cc1` gave Pyk2 oligo antag -0.09, CYP2C19 inhib 29.8, CYP2C9 act 1, CYP2C9 inh 0.6 and CYP2C19 act 0.7.
O=C(Nc1cccc(Cl)c1Cl)C1CC(=O)N(c2ccc(Br)cc2)C1 (stereo not drawn) was read as Pyk2 oligo antag 1.42.
CC(C)OC(=O)CN1C(=O)C(C)(C)Oc2ccc(C(=O)NC(C)(C)C)cc21 was read as Pyk2 oligo antag -0.56, CYP2C19 inhib 36.3, CYP2C9 act 0.3, CYP2C9 inh 73.4* and CYP2C19 act 0.6.
`O=C(NCc1ccco1)C(c1cccnc1)N(C(=O)Cn1nnc2ccccc21)c1ccc(F)cc1` (stereo not drawn) gave Pyk2 oligo antag -0.55, CYP2C19 inhib 11.8, CYP2C9 act 1, CYP2C9 inh 2.4 and CYP2C19 act 0.9.
CCCC(=O)Nc1ccccc1NC(C)=O was read as Pyk2 oligo antag 0.72, CYP2C19 inhib -11.6, CYP2C9 act 1.1, CYP2C9 inh -8.6 and CYP2C19 act 1.1.
CC(C)(C)OC(=O)N1Cc2ccccc2C[C@H]1C(=O)O was read as Pyk2 oligo antag 1.11, CYP2C19 inhib -14.1, CYP2C9 act 1, CYP2C9 inh -4.6 and CYP2C19 act 1.1.
For CC(C)OCCCn1c(=NC(=O)c2ccncc2)c(C#N)cc2c(=O)n3ccccc3nc21 the results were Pyk2 oligo antag 0.22, CYP2C19 inhib 80.4*, CYP2C9 act 0.3, CYP2C9 inh 73.6* and CYP2C19 act 0.2.
Screening Oc1c(Br)cc(C2N=C(c3ccccc3Cl)NO2)cc1Br (stereo not drawn) returned Pyk2 oligo antag 0.02, CYP2C19 inhib 26.1, CYP2C9 act 0.8, CYP2C9 inh 24.0 and CYP2C19 act 0.7.
For Cc1oc(-c2ccc3c(c2)OCCO3)cc1C(=O)O the results were Pyk2 oligo antag 0.75, CYP2C19 inhib 88.1*, CYP2C9 act 0.3, CYP2C9 inh 72.0* and CYP2C19 act 0.1.
For CCCCCC(=O)Nc1ccccc1N1CCN(c2ccccc2)CC1 the results were Pyk2 oligo antag -2.17, CYP2C19 inhib 9.0, CYP2C9 act 0.7, CYP2C9 inh 33.6 and CYP2C19 act 0.9.
Screening CN(C)/C=N/c1c(C#N)cnn1-c1ncnc2sc(-c3ccccc3)cc12 returned Pyk2 oligo antag -2.26, CYP2C19 inhib 86.7*, CYP2C9 act 0.1, CYP2C9 inh 91.7* and CYP2C19 act 0.1.
CCCn1c(CN2CCN(c3cccc(Cl)c3)CC2)nc2c1c(=O)n(C)c(=O)n2C was read as CYP2C19 inhib 24.8, CYP2C9 act 0.6, CYP2C9 inh 42.2 and CYP2C19 act 0.8.
Screening O=C(CN1C(=O)CC(c2ccco2)Sc2ccccc21)Nc1ccc2c(c1)OCCO2 (stereo not drawn) returned Pyk2 oligo antag -2.86, CYP2C19 inhib 88.4*, CYP2C9 act 0.5, CYP2C9 inh 49.4 and CYP2C19 act 0.1.
`COC(=O)c1c(C)oc2ccc(OC(=O)c3cccs3)cc12` gave Pyk2 oligo antag 0.98, CYP2C19 inhib -0.9, CYP2C9 act 0.1, CYP2C9 inh 85.1* and CYP2C19 act 1.
`CC1=C(C(=O)OCc2ccccc2)C(c2ccccc2OC(F)F)NC(=O)N1` (stereo not drawn) gave Pyk2 oligo antag -1.75, CYP2C19 inhib 44.3, CYP2C9 act 0.9, CYP2C9 inh 14.7 and CYP2C19 act 0.6.
Screening COc1ccc(Cl)cc1NC(=O)CSc1nc(N2CCCCC2)nc(N2CCCCC2)n1 returned Pyk2 oligo antag 0.13, CYP2C19 inhib 19.5, CYP2C9 act 0.2, CYP2C9 inh 84.5* and CYP2C19 act 0.8.
Cc1ccc(C)c(OCC(=O)Nc2cc(C)on2)c1 was read as CYP2C19 inhib -1.3, CYP2C9 act 0.9, CYP2C9 inh 10.7 and CYP2C19 act 1.
For O=C(CN1C(=O)c2ccccc2S1(=O)=O)NCc1ccc2c(c1)OCO2 the results were Pyk2 oligo antag 1.01.
Screening Cc1cccc(CN2CCN(c3ccccn3)CC2)c1 returned Pyk2 oligo antag -0.77.
For CCNc1nc(NC(C)C)nc(N(C#N)CCOc2ccc(Cl)cc2Cl)n1 the results were Pyk2 oligo antag -2.49, CYP2C19 inhib 76.8*, CYP2C9 act 0.9, CYP2C9 inh 12.5 and CYP2C19 act 0.2.
`COc1ccc(CCNC(=O)C2CCN(S(=O)(=O)c3cnc[nH]3)CC2)cc1OC` gave Pyk2 oligo antag -0.26, CYP2C19 inhib 21.1, CYP2C9 act 0.3, CYP2C9 inh 72.9* and CYP2C19 act 0.8.

Screening data deposited in PubChem by Sanford-Burnham Center for Chemical Genomics.
